Several values for one entry are separate records, joined by “and”; a condition that tells them apart may be missing. Identical values can stand only once. Results filed as inconclusive are left out. Where a call stands in place of a potency, no number is given. Activity calls are given as the source filed them. The call rests on the fitted dose curve; in most records, active means well fitted cell-killing curve with a large enough effect in the repeat runs; inconclusive means weak or mixed curves, or effect the other way; inactive means no such curve, though single readings can be large or run the other way.

This is an account of results in PubChem BioAssay (Tox21).
Potency means the concentration at half of the fitted maximal effect.

The assay can be described thus: qHTS assay for identifying genotoxic compounds that show differential cytotoxicity against isogenic chicken DT40 cell lines with known DNA damage response pathways - wild type cell line (AID 743012). Further: nearly all actives have a fitted effect of over 60% in size. As to conditions: DT40 wild type chicken cells viability, CellTiter-Glo, 40 h; series mostly up to 68.4 µM. The text has this: U.S. Tox21 Program National Center for Advancing Translational Sciences [NCATS] NIH Chemical Genomics Center [NCGC] U.S. Environmental Protection Agency [EPA] National Institutes of Environmental Health Sciences [NIEHS] National Toxicology Program [NTP] U.S. Food and Drug Administration [FDA] Tox21 Assay Overview: DNA repair pathways play a critical role in cellular homeostasis by repairing DNA damage induced by endogenous processes and xenobiotics. Isogenic chicken DT40 cell lines deficient in different DNA repair pathways can be used to identify genotoxic compounds and aid in characterizing the nature of the DNA damage induced. Two DNA repair-deficient cell lines with disrupted genes, Rad54/Ku70 or Rev3, were used to screen the Tox21 10K compound library. Possible genotoxicity was based on the presence of a significant increase in cytotoxicity in one or more of the DNA repair-deficient cell lines compared to that observed in the parental DNA repair-proficient cell line. CellTiter Glo viability assay (Promega, Madison, WI) was used to measure cell viability in these cells after compound treatment. This assay includes the data from the wild type cell line.
Tox21 Assay Protocol Summary: 300 DT40 wild type cells in 5 uL/well were dispensed into white, solid-bottom 1536-well plates using a Multidrop Combi (ThermoFisher Scientific, Waltham, MA) dispenser. After the assay plates were incubated at 37 C/5% CO2 for approximately 0.5 hour, 23 nL of compounds dissolved in DMSO, positive controls or DMSO only was transferred into the assay plate by a pintool work station (Kalypsys, San Diego, CA). The assay plates were incubated at 37 C/5% CO2 for 40 hours. After 5 uL per well of CellTiter-Glo reagent was added into each well of the assay plates, the plates were incubated for 30 min at room temperature and the luminescence intensity of the plates was measured using a ViewLux (PerkinElmer, Shelton, CT) plate reader.
A general note: Quantitative high-throughput screening tests each substance at several concentrations.
As to `C=CC1CC2C=CC1C2` (stereo not given), the Potency result is “inactive”.
The value for `CCCCC(CC)CN1C(=O)C2C3C=CC(C3)C2C1=O` (stereo not given) was 38.6 µM (active).
As for `Nc1ccc(N)c2c1C(=O)c1ccccc1C2=O`, the Potency was 17.2 µM (active).
Then `C[C@H]1C[C@H]2[C@@H]3CCC4=CC(=O)C=C[C@]4(C)[C@@]3(Cl)[C@@H](O)C[C@]2(C)[C@@]1(O)C(=O)CO`, with “inactive”; and `CCCCNc1ccc(C(=O)OCCOCCOCCOCCOCCOCCOCCOCCOCCOC)cc1`, with “inactive”.
As to `CC(C)O.CC(C)O.CCOC(=O)/C=C(\C)O.CCOC(=O)/C=C(\C)O.[Ti]`, the Potency entry was “inactive”.
As for `CN1CCN(C(c2ccccc2)c2ccccc2)CC1`, the Potency entry was “inactive”.
On to `O=C(Nc1ccccc1)c1ccccc1O`, for which the Potency is 48.6 µM (active).
The value for `S=C([S-])NCCNC(=S)[S-].[Mn+2]` was 61.1 µM (active).
Take `CCOc1ccc(N=Nc2ccc(/C=C/c3ccc(N=Nc4ccc(OCC)cc4)cc3S(=O)(=O)O)c(S(=O)(=O)O)c2)cc1`: the Potency result is “inactive”.
Turning to `CC(C)(CO)[N+](=O)[O-]`, the Potency entry is “inactive”.
With `Clc1ccc2c(c1)CCc1cccnc1C2=C1CCNCC1`, the Potency is 5.31 µM (active).
Then `O=C1OC(=O)C2C3C=CC(C3)C12` (stereo not given), with “inactive”; and `NCCCN1CCOCC1`, with “inactive”; and `CCCCC(CC)COC(=O)COc1ccc(Cl)cc1Cl` (stereo not given), with “inactive”.
Turning to `CC(=O)NO`, the Potency result was “inactive”.
Regarding `CCn1cc(C(=O)O)c(=O)c2cnc(N3CCNCC3)nc21`, the Potency entry was “inactive”.
Take `CCCCCCCC#N`: the Potency entry was “inactive”.
With `CCCCCCCCCOS(=O)(=O)O`, the Potency result was “inactive”.
The value for `CN(C)C(=O)NC1(c2ccccc2)CCN(CC[C@@]2(c3ccc(F)c(F)c3)CN(C(=O)c3ccccc3)CCO2)CC1` was 40.2 µM (active); that for `CCCn1cnc2c1c(=O)n(CCCCC(C)=O)c(=O)n2C` was “inactive”.
Take `N=c1ccn2c(n1)O[C@H]1[C@H](O)[C@@H](CO)O[C@H]12`: the Potency is 211 nM (active) and 193 nM (active).
For the molecule `CCOc1ccc(N)c([N+](=O)[O-])c1`, the Potency result is “inactive”.
For `OC(C#CCN1CCCC1)(c1ccccc1)c1ccccc1`, the Potency is 23.7 µM (active).
`C=C(C)C(=O)OCCOCC`: the Potency entry is “inactive”.
For the molecule `CC(C)=CCC/C(C)=C/CC/C(C)=C/CO`, the Potency was 34.4 µM (active).
For `C=CC(=O)OCCOc1ccccc1`, the Potency was 54.4 µM (active).
As for `C[Si](C)(CCCN)O[Si](C)(C)CCCN`, the Potency result was “inactive”.
Regarding `CCCNCC(O)COc1ccccc1C(=O)CCc1ccccc1` (stereo not given), the Potency is 6.68 µM (active).
Consider `Nc1ccc(S(=O)(=O)Nc2ccccc2)cc1`, for which the Potency entry was “inactive”.
As to `CCCCC`, the Potency entry was “inactive”.
For the molecule `CCCCCCCN`, the Potency result is “inactive”.
On to `COCC(C)OC(C)=O` (stereo not given), for which the Potency entry was “inactive”.
Then `C=C1[C@H]2CC[C@@H]3[C@H]2C(C)(C)CCC[C@]13C`, with “inactive”.
Turning to `CNC(=O)CN(CCN(CCN(CC(=O)[O-])CC(=O)NC)CC(=O)[O-])CC(=O)[O-].O.[Gd+3]`, the Potency result was “inactive”.
Regarding `CC1=CCCC(C)(C)C12CCC(C)O2` (stereo not given), the Potency is 24.3 µM (active).
The value for `Cc1oc(-c2ccccc2)nc1CCOc1cccc2c1ccn2CCC(=O)O` was “inactive”; that for `COc1cc(Cl)ccc1Oc1ccc(Cl)cc1Cl` was “inactive”; that for `COc1ccc(-c2nc3ccc(C4=NNC(=O)CC4C)cc3[nH]2)cc1` (stereo not given) was 11.9 µM (active).
`NCC(=O)CCC(=O)O`: the Potency entry is “inactive”.
